This is one part of a sample in which hits are shown more often than they occur.
Shiga inhibitor: Shiga toxin inhibition | Vero cells, Shiga toxin protein synthesis inhibition reporter | inhibition, % at 38.7 µM | AID 2315 | 290,000 tested, 9.2% active; in the data active = inhibition mostly above about 28%, no sharp cut-off; inactive = mostly below about 43%
VACV Venus inh: inhibitors of vaccinia virus (Venus reporter); Vaccinia virus Venus reporter expression, fluorescence; Potency, µM (top dose mostly 36.5 µM), usual class: inhibitors; 330,000 tested, 0.46% active; AID 720580; calls by dose curve; tested in A549 cells; also: nearly all actives have a fitted effect of over 30% in size
CHX counter: affects cycloheximide protein synthesis inhibition readout, counter-screen. AID 2314. max response, %. 300,000 tested, 12% active. cell reporter, cycloheximide protein synthesis inhibition counterscreen; in the data active = max response mostly above about 13%, no sharp cut-off; inactive = mostly below about 14%; also: read at 38.3 µM for the half of the compounds with a filed dose
Lassa entry inh: blocks Lassa virus binding to or entry into cells | Lassa virus pseudotype entry inhibition, cell reporter | 300,000 tested, 1.2% active | Potency, µM (titrated, usually from 37.9 µM), hits mostly inhibitors; calls by dose curve; tested in HEK293 cells; also: nearly all actives have a fitted effect of over 50% in size
VACV mCherry inh: inhibitors of vaccinia virus infection (mCherry reporter signal) | Vaccinia virus mCherry reporter infection, fluorescence | 310,000 tested, 0.63% active | AID 720579 | Potency, µM (highest dose often 36.5 µM), actives largely listed as inhibitors; calls by dose curve; tested in A549 cells; also: nearly all actives have a fitted effect of over 35% in size
MARV entry inh: blocks Marburg virus binding to or entry into cells. Potency, µM (titrated, usually from 37.8 µM), most hits filed as inhibitors. Marburg virus pseudotyped entry inhibition, cell reporter. AID 540276. 300,000 tested, 1.8% active; calls by dose curve; tested in HEK293 cells
Numbers stand for hits; [ ] = another dose, or the depositor's remark.

What do the screens show for `Cc1sc2ncnc(NCC(O)c3ccccc3)c2c1C` (configuration not stated)?
Shiga inhibitor: 82; VACV Venus inh: inactive; CHX counter: 23; Lassa entry inh: inconclusive; VACV mCherry inh: inactive; MARV entry inh: inconclusive

Results for Cc1ccc(-c2nc(CN(C)C3CCOC3)c(C)o2)s1 (configuration not stated) ?
Shiga inhibitor: inactive; VACV Venus inh: inactive; CHX counter: 25; Lassa entry inh: inactive; VACV mCherry inh: inactive; MARV entry inh: inactive

Results for COc1ccc(NS(=O)(=O)c2ccc3nc(COc4cccc5ccccc45)[nH]c3c2)cc1 ?
Shiga inhibitor: inactive; VACV Venus inh: inconclusive; CHX counter: inactive; Lassa entry inh: inconclusive; VACV mCherry inh: inactive; MARV entry inh: 15µM

What do the screens show for `CCCCCCC[N+](CC)(CC)CCCCc1ccc(Cl)cc1`?
VACV Venus inh: inactive; VACV mCherry inh: inactive

Results for CCc1nnc(NC(=O)c2cc(=O)c3cc(C)ccc3o2)s1 ?
VACV Venus inh: inactive; Lassa entry inh: inactive; VACV mCherry inh: inactive; MARV entry inh: inconclusive

What do the screens show for `CCOc1cc(C#N)c(NC(=O)c2ccc(OC)c(S(=O)(=O)N3CCN(c4ccccc4)CC3)c2)cc1OCC`?
VACV Venus inh: inactive; Lassa entry inh: inactive; VACV mCherry inh: inactive; MARV entry inh: inactive

What do the screens show for `COc1ccc(C(C)(O)c2nc(-c3ccc4ccccc4c3)cs2)cc1` (configuration not stated)?
VACV Venus inh: inactive; VACV mCherry inh: inactive

How did O=C1N(Cc2ccccc2Cl)c2ccccc2C1(O)c1c[nH]c2ccccc12 (configuration not stated) do in these assays?
VACV Venus inh: inactive; Lassa entry inh: inactive; VACV mCherry inh: inactive; MARV entry inh: inactive

How did CCSc1nn(CC(=O)Nc2cccc(CC)c2)c(N)c1S(=O)(=O)c1ccccc1 do in these assays?
VACV Venus inh: inactive; Lassa entry inh: inconclusive; VACV mCherry inh: inactive

What do the screens show for `Cc1ccc(NS(=O)(=O)c2cc(C(=O)Nc3cccc([N+](=O)[O-])c3)ccc2C)cc1`?
Shiga inhibitor: inactive; VACV Venus inh: inconclusive; CHX counter: inactive; Lassa entry inh: 18µM; VACV mCherry inh: inconclusive; MARV entry inh: inconclusive

How did O=C(c1cccc(F)c1)N1CCc2ccccc2C1 do in these assays?
Shiga inhibitor: 55; CHX counter: 40; Lassa entry inh: inactive; MARV entry inh: inactive

Results for COc1ccccc1CNC(=O)CSCc1nc(-c2ccc(OC)c(OC)c2)oc1C ?
VACV Venus inh: inactive; Lassa entry inh: inactive; VACV mCherry inh: inactive; MARV entry inh: inconclusive

Results for CN(C)c1ccc(NC(=O)/C=C/c2ccccc2Cl)cc1 ?
Shiga inhibitor: 80; VACV Venus inh: inactive; CHX counter: 32; Lassa entry inh: inactive; VACV mCherry inh: inactive; MARV entry inh: inactive

Results for CC1N/C(=C\C(=O)c2ccccc2)N(O)C1(C)C (configuration not stated) ?
Shiga inhibitor: 76; VACV Venus inh: inactive; CHX counter: 37; Lassa entry inh: inconclusive; MARV entry inh: inconclusive

How did Cc1c(C(=O)NCCc2ccncc2)cnn1-c1nccc(-c2ccccc2C(F)(F)F)n1 do in these assays?
VACV Venus inh: inactive; VACV mCherry inh: inactive

What do the screens show for `COc1ccc2c(c1)-c1nc(-n3ncc(C(=O)NCc4cccc(C)n4)c3C3CC3)ncc1CC2`?
VACV Venus inh: inactive; VACV mCherry inh: inactive

What do the screens show for `Fc1ccc(-c2noc(-c3ccc4c(c3)CCO4)n2)cc1`?
Shiga inhibitor: 77; VACV Venus inh: inactive; CHX counter: 56; Lassa entry inh: 10µM; VACV mCherry inh: inactive; MARV entry inh: inconclusive

How did COc1ccccc1N1CCN(C(=O)COc2ccc(C)cc2Br)CC1 do in these assays?
Shiga inhibitor: inactive; VACV Venus inh: inconclusive; CHX counter: inactive; Lassa entry inh: inconclusive; VACV mCherry inh: inconclusive; MARV entry inh: inactive

What do the screens show for `CCn1cc([N+](=O)[O-])c(C(=O)NCc2ccc3c(c2)OCO3)n1`?
Shiga inhibitor: inactive; VACV Venus inh: inactive; CHX counter: inactive; Lassa entry inh: inactive; VACV mCherry inh: inactive; MARV entry inh: inconclusive

What do the screens show for `COC(=O)c1c(C)[nH]c(C(=O)/C=C/c2ccccc2F)c1C`?
Shiga inhibitor: 62; VACV Venus inh: inactive; CHX counter: 29; Lassa entry inh: inconclusive; VACV mCherry inh: inactive; MARV entry inh: inconclusive

How did Nc1ccc2nc(SCc3cccc(F)c3)sc2c1 do in these assays?
Shiga inhibitor: 152.4; VACV Venus inh: inactive; CHX counter: 42.3; Lassa entry inh: inconclusive; VACV mCherry inh: inconclusive; MARV entry inh: inconclusive

How did N#C/C(=C\N1CCOCC1)c1ccccc1 do in these assays?
Shiga inhibitor: inactive; VACV Venus inh: inactive; CHX counter: inactive; Lassa entry inh: inactive; VACV mCherry inh: inactive; MARV entry inh: inactive

How did CC(NC(=O)c1cc(COc2ccccc2)on1)c1nccs1 (configuration not stated) do in these assays?
Shiga inhibitor: 75; VACV Venus inh: inactive; CHX counter: 28; Lassa entry inh: inconclusive; VACV mCherry inh: inactive; MARV entry inh: inconclusive

How did Cc1ncsc1C(=O)N1N=C2/C(=C/c3ccccc3)CCCC2C1c1ccccc1 (configuration not stated) do in these assays?
Shiga inhibitor: inactive; VACV Venus inh: inactive; CHX counter: inactive; Lassa entry inh: inconclusive; VACV mCherry inh: inactive; MARV entry inh: 11.2µM

What do the screens show for `Cc1ccc2c(CC(=O)N3CCOc4ccc(CN5C[C@@H](C)O[C@@H](C)C5)cc4C3)cc(=O)oc2c1`?
VACV Venus inh: inactive; VACV mCherry inh: inactive

How did COc1cc(NC(=S)Nc2cccc(C)n2)cc(OC)c1OC do in these assays?
Shiga inhibitor: inactive; VACV Venus inh: inactive; CHX counter: inactive; VACV mCherry inh: inconclusive

Results for C/C(=N\Nc1nc(N2CCCCC2)nc(N2CCOCC2)n1)c1ccccc1O ?
Shiga inhibitor: inactive; VACV Venus inh: inactive; CHX counter: inactive; Lassa entry inh: 7.08µM; VACV mCherry inh: inactive; MARV entry inh: 1.78µM

Results for O=C(Nc1ccccc1)NC1CCCCC1 ?
Shiga inhibitor: 49.0; VACV Venus inh: inactive; CHX counter: 51.3; Lassa entry inh: inactive; MARV entry inh: inactive

Results for Cc1sc2ncnc(N/N=C/c3ccccc3O)c2c1C ?
Shiga inhibitor: 34; VACV Venus inh: inconclusive; CHX counter: 36; Lassa entry inh: 10µM; VACV mCherry inh: 3.5µM; MARV entry inh: 3.2µM

What do the screens show for `Nc1nonc1-c1noc(CCCCCN2C(=O)c3ccccc3C2=O)n1`?
Shiga inhibitor: 148; VACV Venus inh: inactive; CHX counter: 75; Lassa entry inh: inactive; VACV mCherry inh: inactive; MARV entry inh: inactive

Results for CSc1cccc(CNC(=O)C2CCC(=O)N(Cc3cccc(C(F)(F)F)c3)C2)c1 (configuration not stated) ?
Shiga inhibitor: 86; CHX counter: 22

Results for CCc1ccc(NC(=O)CSC2=Nc3ccccc3C3=NC(CCC(=O)NCc4ccccc4)C(=O)N23)cc1 (configuration not stated) ?
VACV Venus inh: inactive; Lassa entry inh: inactive; VACV mCherry inh: inactive

How did Cc1ccc(SCCC(=O)Nc2ccccc2Br)cc1 do in these assays?
Shiga inhibitor: 55.8; VACV Venus inh: inactive; CHX counter: 15.9; VACV mCherry inh: inactive

How did Oc1c(C=C2N=c3ccccc3=N2)sc(=S)n1-c1ccc(F)cc1 do in these assays?
Shiga inhibitor: inactive; VACV Venus inh: inactive; CHX counter: inactive; Lassa entry inh: inconclusive; VACV mCherry inh: inconclusive; MARV entry inh: inactive
